From PubChem BioAssay AID686978 (National Center for Advancing Translational Sciences (NCATS), 2013)
Values joined by “and” are separate entries in the source; they are usually repeats but may differ in a detail not shown here. Equal values may be shown once. Hit rate of the full screen: of about 420,000 compounds, about 64,000 (15%) were called active. Another 27% or so got no clear call; they are omitted. The sample as a whole holds a higher share of actives than the screen did. Unmarked numbers belong to inactive results. Calls follow the shape of the dose curve; as a rule, active = well fitted inhibition curve with a large enough effect; inconclusive = small, poorly fitted or top-dose-only effect; inactive = flat fitted curve, though single readings scatter.

Test: qHTS for Inhibitors of human tyrosyl-DNA phosphodiesterase 1 (TDP1): qHTS in cells in absence of CPT; also: nearly all actives have a fitted effect of over 55% in size
Conditions: DT40 Tdp1-/- hTDP1 cells, no CPT, ATP luminescence, 48 h; series mostly up to 46.2 µM; activity change, negative = growth inhibition: at the top concentration
Method in brief: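 Chicken DT40 Tdp1-/- cells stably complemented with human TDP1 were seeded at 400 cells/well with DMSO in place of 20 nM camptothecin. After compound pinning, cells grew at least 48 hr at 37 °C; viability read by CellTiter-Glo luminescence.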
% is scaled to controls: 0 for no effect and ±100 for the full control effect; potency is read from the fitted curve at half-maximal effect.

Compound	activity change, negative = growth inhibition	Potency
CC(Cc1cccs1)NCc1ccc(Cl)cc1 (configuration not stated)	4.2%	
CC(=O)Cc1ccc(OC(C)C)cc1		inactive
C/C(CCc1c[nH]c2ccccc12)=N\O	-14.6%	
C=CC12CN(C)[C@@H]3C4CO[C@H](C[C@H]41)[C@]1(C(=O)Nc4ccccc41)[C@@H]32 (some centres not stated)		inactive
O=C1NC(=O)N(CCc2ccc(F)cc2)C(=O)/C1=C/C=C/c1ccccc1		6.51 µM (active)
O=c1[nH]c(=O)n(-c2ccc(F)cc2)c(O)c1C=NCCN1CCCCC1		inactive
ClC(Cl)(Cl)c1ccccc1	7.72%	
C/C(=C\C=C/[C@@H](C)C(=O)O)[C@H]1CN[C@H](C(=O)O)[C@@H]1CC(=O)O	-13%	
Cn1c(O)c(C=NCCN2CCNCC2)c(=O)n(C)c1=O	-2.35%	
Cc1ccc([C@H]2C[C@H](O)[C@@H](n3cc(COC(=O)c4ccccc4)nn3)CN2CC2CCCCC2)cc1		20.6 µM (active)
CCOC(=O)c1c(C)c(C(=O)N2CCC3(CC2)OCCO3)c(C)n1CC	4.35%	
Cn1c(O)c(C=NCCCC(=O)O)c(=O)n(C)c1=O	1.24%	
ClCCN(CCCl)c1ccc(C=Nc2ccc(/C=C/c3ccnc4ccccc34)cc2)cc1		11.2 µM (active)
O=C(NC(=S)N1C[C@H]2C[C@H](C1)c1cccc(=O)n1C2)c1ccc(F)cc1	-2.67%	
CCCCC/C=C\C/C=C\C/C=C\CCCCCCC(=O)NCCO	-2.66% [at 4.12 µM]	
Cc1cccc(-n2c(O)c(C=NC34CN5CN(CN(C5)C3)C4)c(=O)[nH]c2=O)c1	6.16%	
Cc1ccc(S(=O)(=O)N(C)c2ccc(C(=O)NCC3(N(C)C)CCCCC3)cc2)cc1	-11.7%	
O=C(Nc1cccc(OC(=O)N2CCCCC2)c1)N1CCOCC1		5.8 µM (active)
Cc1cc2ccccn2c1C(C[N+](=O)[O-])c1c(F)cccc1Cl (configuration not stated)		14.6 µM (active)
OC(CNC1CCCCC1)c1ccccc1 (configuration not stated)	-4.78%	
C[C@@]1([C@@H](NP(=O)(c2ccccc2)c2ccccc2)c2ccccc2)C[C@H]1CCO		18.4 µM (active)
Cc1c(C(=O)O)cccc1-n1c(C)cc(/C=C2\C(=O)NC(=O)N(c3ccc4c(c3)OCO4)C2=O)c1C	0.106%	
Cc1cccc(NC(=O)OC2CN3CCC2CC3)c1 (configuration not stated)	-16%	
CCCCC(=O)N/N=C/c1c(O)n(CCC2=CCCCC2)c(=O)[nH]c1=O		25.9 µM (active)
COC(=O)C1=C(c2ccccc2)C[C@@H]2CC[C@H]1N2C(=O)NCc1ccco1	-23.1%	
COc1cc(-n2c(=S)[nH]c3ccc(C)cc3c2=O)c(Cl)cc1Cl		18.4 µM (active)
c1ccc(CCCCN2CCC(c3ccccc3)CC2)cc1		11.9 µM (active) and 18.4 µM (active)
